Laboratory results taken from PubChem BioAssay (NCI).
Several values for one entry are separate records, joined by “and”; a condition that tells them apart may be missing. Identical values can stand only once. This is part of a sample that, as a whole, favours compounds with a hit. Of some 83,000 tested, about 20% had one in any assay.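 The endpoint reported here, percent growth, reads 100 for growth as untreated, 0 for no net growth and -100 for all cells dead.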 Activity calls are given as the source filed them. Rule for the calls: active = growth percent below 10; inactive = the rest.

Assays:
Assay in all cases: NCI-60 one-dose screen, 48 h (100 = growth as untreated, 0 = no growth, -100 = all killed)
Conditions in all cases: 10 µM unless noted
NCI-H23 lung = tested on: NCI-H23 lung
NCI-H226 lung = tested on: NCI-H226 lung
HOP-62 NSCLC = tested on: HOP-62 NSCLC
NCI-H460 lung = tested on: NCI-H460 lung
NCI-H522 lung = tested on: NCI-H522 lung
786-0 renal = tested on: 786-0 renal
COLO 205 colon = tested on: COLO 205 colon
NCI-H322M lung = tested on: NCI-H322M lung
A549/ATCC NSCLC = tested on: A549/ATCC NSCLC
HOP-92 NSCLC = tested on: HOP-92 NSCLC

Measured: growth

C[N+](C)(C)CN1C(=O)c2ccccc2C1=O
inactive: NCI-H23 lung 105% | NCI-H226 lung 112% | HOP-62 NSCLC 96% | NCI-H460 lung 105% | NCI-H522 lung 90.9% | 786-0 renal 104% | COLO 205 colon 104%

Nc1ccc2[nH]c(-c3ccccc3)cc(=O)c2c1
inactive: NCI-H23 lung 98.3% | NCI-H226 lung 101% | NCI-H322M lung 97.5% | HOP-62 NSCLC 96.8% | NCI-H460 lung 97.4% | NCI-H522 lung 71.3% | A549/ATCC NSCLC 102% | 786-0 renal 96.6%

C1CCCCNCCC1
inactive: NCI-H226 lung 99.2% | NCI-H322M lung 111% | HOP-62 NSCLC 116% | NCI-H460 lung 118% | HOP-92 NSCLC 88.3% | NCI-H522 lung 115% | A549/ATCC NSCLC 105% | 786-0 renal 109% | COLO 205 colon 121%

CC(=O)C(/C=N/C(N)=O)=C(/C)O
inactive: NCI-H226 lung 111% | NCI-H322M lung 113% | NCI-H460 lung 116% | HOP-92 NSCLC 119% | NCI-H522 lung 99.6% | A549/ATCC NSCLC 99.6% | 786-0 renal 104% | COLO 205 colon 120%

Cc1ccc(-c2noc(C)n2)cc1
inactive: NCI-H226 lung 93.8% | HOP-62 NSCLC 100% | NCI-H460 lung 106% | HOP-92 NSCLC 92.1% | NCI-H522 lung 99.3% | A549/ATCC NSCLC 93.6% | 786-0 renal 102% | COLO 205 colon 113%

Nc1ccc2ccc(N)cc2c1
inactive: NCI-H23 lung 69.7% | NCI-H226 lung 95.7% | NCI-H322M lung 69.1% | HOP-62 NSCLC 86% | NCI-H460 lung 91.7% | HOP-92 NSCLC 101% | 786-0 renal 94.3% | COLO 205 colon 89.6%

NC(=S)NS(=O)(=O)c1ccc(N)cc1
inactive: NCI-H226 lung 96% | HOP-62 NSCLC 96.7% | NCI-H460 lung 109% | HOP-92 NSCLC 103% | NCI-H522 lung 102% | A549/ATCC NSCLC 101% | 786-0 renal 105% | COLO 205 colon 108%

CC1(c2ccc3ccccc3c2)CCC(=O)O1 (stereo not given)
inactive: NCI-H23 lung 95% | NCI-H226 lung 110% | HOP-62 NSCLC 93.5% | NCI-H460 lung 112% | HOP-92 NSCLC 106% | NCI-H522 lung 91.3% | A549/ATCC NSCLC 101% | 786-0 renal 103% | COLO 205 colon 99.3%

CCOC(=O)c1sc(N)nc1-c1ccccc1
inactive: NCI-H23 lung 101% | NCI-H226 lung 98.7% | NCI-H322M lung 97% | HOP-62 NSCLC 87.9% | NCI-H460 lung 104% | NCI-H522 lung 95.5% | A549/ATCC NSCLC 101% | 786-0 renal 95.1% | COLO 205 colon 102%

Nc1nc(SC/C=C/CCl)c2[nH]cnc2n1
inactive: NCI-H23 lung 102% and 98.1% | NCI-H226 lung 95.8% and 131% | NCI-H322M lung 112% and 115% | HOP-62 NSCLC 106% and 99.8% | NCI-H460 lung 105% | NCI-H522 lung 95.1% and 86.7% | 786-0 renal 102% and 99.1% | COLO 205 colon 104% and 116%

CNC(=O)c1cccnc1
inactive: NCI-H226 lung 107% | NCI-H322M lung 110% | NCI-H460 lung 109% | HOP-92 NSCLC 109% | NCI-H522 lung 91.4% | A549/ATCC NSCLC 92.8% | 786-0 renal 99.6% | COLO 205 colon 121%

O=C(O)c1cc(C(=O)O)cc([N+](=O)[O-])c1
inactive: NCI-H226 lung 102% | NCI-H322M lung 105% | NCI-H460 lung 110% | HOP-92 NSCLC 111% | NCI-H522 lung 94.3% | A549/ATCC NSCLC 106% | 786-0 renal 101% | COLO 205 colon 110%

CC(/C=N/N1C(=O)c2ccccc2C1=O)c1ccccc1 (stereo not given)
inactive: NCI-H23 lung 108% | NCI-H226 lung 90.6% | NCI-H322M lung 98.1% | HOP-62 NSCLC 112% | NCI-H460 lung 108% | NCI-H522 lung 104% | 786-0 renal 102% | COLO 205 colon 114%

Nc1ncnc2c1ncn2C1CC(O)C(CO)O1 (stereo not given)
inactive: NCI-H23 lung 106% and 112% | NCI-H226 lung 101% and 105% | NCI-H322M lung 155% and 112% | HOP-62 NSCLC 109% and 105% | NCI-H460 lung 102% and 124% | NCI-H522 lung 142% and 100% | A549/ATCC NSCLC 101% | 786-0 renal 101% and 105% | COLO 205 colon 116% and 107%
